Calls of active or inactive are those of the source. Calls follow the shape of the dose curve; as a rule, active = well fitted curve in the direction sought with a large enough effect; inconclusive = small, poorly fitted or top-dose-only effect, or effect the other way, or another doubt; inactive = no such curve, though single readings can be large or run the other way.
Experiment: Inducers of the Endoplasmic Reticulum Stress Response (ERSR) in human glioma: Validation (AID 504836)
Conditions: human glioma cells, ER stress response reporter; series mostly up to 38.3 µM
Text: Primary protein unfolding takes place for many diseases, including diabetes and hypoxia, , and triggers a reaction in the cells called ER stress response (ERSR). ). ERSR is designed as a repair mechanism, but ultimately leads to cell death via apoptosis if conditions triggering protein unfolding persist (1). The molecular clue to ERSR activation is the enhancement of the expression of key molecular chaperones, including the glucose regulated protein (GRP) 78. GRP78 is the main sensor for protein folding and the main actuator of the ERSR.
In a collaboration between the Southern Research Institute and the NIH Chemical Genomics Center, a cell based screen was developed that reliably uses GRP78 as a sensor to identify small molecules as inducers of ERSR. In resting conditions, GRP78 binds proteins and acts as a natural repressor. Once unfolded proteins are present in the ER, GRP78 releases some of the repressors and binds to the unfolded proteins. The release of the repressors executes the ERSR program. Using a human glioma cell line in a miniaturized, luminescent format, a high-throughput screen was developed to identify actuators of the ERSR.
(1) Soboloff, J. and S. A. Berger (2002). "Sustained ER Ca2+ depletion suppresses protein synthesis and induces activation-enhanced cell death in mast cells." J Biol Chem 277(16): 13812-20.
NIH Chemical Genomics Center [NCGC]
NIH Molecular Libraries Probe Centers Network [MLPCN]
Assay Submitter (PI): Maurizio Grimaldi, Southern Research Institute
Stable transfected human glioma cell line, U87-MG, are dispensed at density 1000 cells/well into Greiner white solid bottom 1536-well assay plates. Compounds are transferred via Kalypsys pin tool equipped with 1536-pin array (10nl slotted pins, V&P Scientific, San Diego, CA). The assay plates will be incubated for 16 hours and developed by adding appropriate quantities of the Promega Bright Glo reagent. The plates will be incubated at room temperature for 10 minutes prior to being transferred into a ViewLux high-throughput CCD imager (PerkinElmer), wherein end-point measurements of luminescence are acquired.

| Compound | outcome |
| --- | --- |
| COc1ccc2[nH]cc(CCN)c2c1 | inactive |
| C=CCN1CCc2cccc3c2[C@H]1Cc1ccc(O)c(O)c1-3 | inactive |
| O=[N+]([O-])c1cc(O)c(O)c([N+](=O)[O-])c1 | inactive |
| CCCN(CCC)CCc1ccc(O)c(O)c1 | inactive |
| CCCN1CCc2cc(O)cc3c2[C@H]1Cc1ccc(O)c(O)c1-3 | inactive |
| NC(N)=Nc1ccc2[nH]c3c(c2c1)C[C@@]1(O)[C@H]2Cc4ccc(O)c5c4[C@@]1(CCN2CC1CC1)[C@H]3O5 | inactive |
| N[C@@H](Cn1ccc(=O)[nH]c1=O)C(=O)O | inactive |
| C[C@H](Cc1ccc2c(c1)OC(C(=O)O)(C(=O)O)O2)NC[C@H](O)c1cccc(Cl)c1 | inactive |
| CCCN1CC[C@@H]2c3cc(O)ccc3CC[C@@H]21 | inactive |
| COc1ccc2[nH]c3c(c2c1)CCNC3 | inactive |
| CC(Cc1ccc(OCC(=O)O)cc1)NCC(O)c1cccc(Cl)c1 (stereo not given) | inactive |
| CCCN(CCC)C1CCc2cccc(O)c2C1 (stereo not given) | inactive |
| C[N+](C)(C)CC#CCN1CCCC1=O | inactive |
| CCN1C[C@@]2(COC)C3[C@@H](OC)C4[C@@H]1C3([C@@H]1C[C@]3(O)[C@H](OC(=O)c5ccccc5)[C@@H]1[C@]4(OC(C)=O)[C@@H](O)[C@@H]3OC)[C@H](OC)C[C@H]2O | inactive |
| CCCC[N+]1(C)C2CC(OC(=O)[C@H](CO)c3ccccc3)CC1C1OC12 (stereo not given in full) | inactive |
| Oc1ccc2c3c1O[C@H]1c4[nH]c5ccccc5c4C[C@@]4(O)C(C2)N(CC2CC2)CCC314 (stereo not given in full) | inactive |
| NC(N)=NOCC[C@H](N)C(=O)O | inactive |
| NCC(O)c1cc(O)c(O)cc1F (stereo not given) | inactive |
| O=C1CC[C@@]2(O)C3Cc4ccc(O)c5c4C2(CCN3CC2CC2)[C@H]1O5 (stereo not given in full) | inactive |
| CN(C(=O)Cc1ccc(Cl)c(Cl)c1)C(CN1CCCC1)c1cccc(OCC(=O)O)c1 (stereo not given) | inactive |

| Compound | outcome |
| --- | --- |
| c1ccc2c(N3CCNCC3)cccc2c1 | inactive |
| C[C@@H]1O[C@@H](O[C@H]2C[C@@H](O)[C@]3(CO)[C@@H]4C(CC[C@]3(O)C2)[C@@]2(O)CC[C@H]([C@@H]3COC(=O)C3)[C@@]2(C)C[C@H]4O)[C@H](O)[C@H](O)[C@H]1O (stereo not given in full) | inactive |
| COc1ccc(CNC(=O)/C=C/c2ccc3[nH]cc(CCN(C)C)c3c2)cc1 | inactive |
| Ic1ccccc1CNC1C2CCN(CC2)C1C(c1ccccc1)c1ccccc1 (stereo not given) | inactive |
| Cc1o[nH]c(=O)c1CC(N)C(=O)O (stereo not given) | inactive |
| COc1ccc2c(c1)C13CCCCC1C(C2)N(C)CC3 (stereo not given) | inactive |
| NC(Cc1ccc(N(CCCl)CCCl)cc1)C(=O)O (stereo not given) | inactive |
| Oc1ccc2c3c1O[C@H]1c4oc5ccccc5c4C[C@@]4(O)C(C2)N(CC2CC2)CCC314 (stereo not given in full) | inactive |
| C[N+]1(C)CCC(OC(=O)C(c2ccccc2)c2ccccc2)CC1 | inactive |
| CCOC(=O)c1ncn2c1[C@@H]1CCCN1C(=O)c1cc(OC)ccc1-2 | inactive |
| CC(=O)NBr | inactive |
| CN1C2CCC1CC(OC(c1ccccc1)c1ccccc1N)C2 (stereo not given) | inactive |
| CCS(=O)(=O)Nc1cccc(C(=C2CCCCC2)c2cnc[nH]2)c1 | inactive |
| Clc1cc(I)cc(Cl)c1NC1=NCCN1 | inactive |
| CCCCCCC(C)(C)c1ccc([C@@H]2C[C@H](O)CC[C@H]2CCCO)c(O)c1 | inactive |
| N[C@@]1(C(=O)O)CC[C@@H](C(=O)O)C1 | inactive |
| NC(=O)CI | inactive |
| NNC(=O)c1ccc(O)cc1 | inactive |
| OCc1cnc[nH]1 | inactive |
| NC(Cc1cc(O)c(O)cc1O)C(=O)O (stereo not given) | inactive |

— PubChem BioAssay (NCATS)
